The whole screen tested about 48,000 compounds, of which about 13,000 (27%) showed an effect of 50% or more. Some of the results follow.
Test system: Wolbachia pipientis
Test: Anti-Wolbachia Cell-Based Screen
Format: functional
Set-up: scale not given: in the data most compounds retested in dose-response had high values
Conditions: 5 µM

| Compound | Percent Effect [%] |
| --- | --- |
| CCn1ccc2ccc(CN3CCCC3c3nc(C(C)C)no3)cc21 (centres undefined) | -10.44 |
| O=C(Nc1ccc2c(c1)OC1(CCCC1)O2)c1ccc(=O)[nH]n1 | -12.04 |
| Cc1cnn(CC(=O)N2CCC(c3ccn4nccc4n3)CC2)c1 | 130 |
| c1cnn(CCN2CCOC(Cn3cncn3)C2)c1 (centres undefined) | -9.191 |
| Cc1ncccc1C(=O)NC1CC(=O)N(CC(F)(F)F)C1 (centres undefined) | -0.2034 |
| CN(C)C(=O)N1C[C@H]2CCC[C@@]2(COc2ccccn2)C1.O=C(O)C(F)(F)F | -14.43 |
| Cc1nc(C2CCCN2C(=O)Cn2cncn2)no1 (centres undefined) | 83.95 |
| CN(C)c1ncc(-c2ccc(C(N)=O)cc2)c(C2CCNC2)n1.Cl (centres undefined) | 101.4 |
| COCCCN1CCN(c2ncnc3nc(C)cc(C)c23)CC1 | -12.49 |
| Cc1nsc(C(=O)N2CCc3ccccc3C2)n1 | 14.75 |
| CNC(=O)C1CC2(CCN(C(=O)c3csnn3)CC2)c2ccccc21 (centres undefined) | -5.077 |
| CCOc1nnc(CN(C)C2CCCN(c3ccc(C)nn3)C2)s1 (centres undefined) | 91.1 |
| COC(=O)C(NC(=O)COC1CCCC1)c1cc(F)ccc1F (centres undefined) | 0.6159 |
| O=C(NCc1cccnc1N1CCCCC1)c1ccc2cc[nH]c2c1 | 88.22 |
| O=C(O)C(F)(F)F.O=C1CCC2(CCCN(C(=O)c3ccccn3)CC2)N1 (centres undefined) | -22.06 |
| Cc1cncc(C2CCCN(C(=O)c3ccc(C)[nH]c3=O)C2)n1 (centres undefined) | 1.082 |
| CC(C)C(Sc1nnc(C2CC2)n1C1CC1)C(=O)NCc1cccnc1 (centres undefined) | 2.12 |
| O=C(O)C(F)(F)F.O=C(O)C(F)(F)F.c1csc(CN2Cc3[nH]nc(COCC4CC4)c3C2)c1 | -16.32 |
| CC(=O)N[C@@H]1CN(C(=O)c2ccncc2)C[C@H]1c1ccc(C)cc1 | -2.552 |
| O=C1CSCN1CC(=O)N1CCCC1c1nc2ccccc2s1 (centres undefined) | -3.784 |
| Cc1nnc(CN2CCC(Oc3ccc(F)cc3)CC2)o1 | -12.54 |
| COCc1csc(NC(=O)NCc2ccsc2)n1 | -7.736 |

| Compound | Percent Effect [%] |
| --- | --- |
| CCOc1c(OC)cc(/C=C/c2ncc(C(=O)NC)s2)cc1OC | -0.7468 |
| CC(NC(=O)Cn1cc(-c2ccccc2)cn1)C1CC1 (centres undefined) | 82.35 |
| Cc1ccc(CN(Cc2c[nH]cn2)C2CC(C)(C)NC(C)(C)C2)o1.O=C(O)CC(O)(CC(=O)O)C(=O)O | 1.098 |
| CC(C)NC(=O)c1cc2c(nc1N(C)C)CCN(S(=O)(=O)C1CC1)CC2 | -5.433 |
| CN1CSC[C@H]1C(=O)N1CCN(Cc2cccc(F)c2)CC1 | -1.728 |
| CCOCCn1nc(C)cc1C(=O)N1CCC2(CC1)[C@H](O)C[C@@H]2OCC | -36.55 |
| Cc1noc([C@H]2COC[C@H]3CN(C(=O)Cc4ccc(F)cc4)C[C@H]32)n1 | -6.311 |
| O=C(O)C(F)(F)F.O=C1[C@@H]2CCN(Cc3ccoc3)C[C@@H]2OCCN1Cc1cccc(F)c1 | 7.665 |
| COCCNC(=O)[C@H]1C[C@@](CC(C)C)(C(=O)O)N(C)[C@H]1c1cccnc1 | -5.7 |
| CC(=O)N1CCN(CC(=O)NCCCN(C)c2ccccc2)CC1 | -6.128 |
| CC(C)(NS(C)(=O)=O)c1nc(-c2ccc(F)c(F)c2)no1 | 108 |
| Cc1ccc(C(=O)Nc2ccc(N3CCC(O)CC3)c(C#N)c2)s1 | -23.53 |
| CC(C)=CCN1C[C@H]2CC[C@@H]1CN(CCC(=O)NCc1ccco1)C2 | -7.993 |
| CC1CCCN(c2ccccc2OCC(=O)NC2CCOCC2)C1 (centres undefined) | 10.97 |
| O=C1CC(NS(=O)(=O)c2cccc(F)c2)CN1 (centres undefined) | 126.5 |
| CCN(C(C)=O)C(c1cccnc1)c1cc(C)cc(C)c1 (centres undefined) | 0.6077 |
| Cc1ccc2cc(CNCCCN3CCOCC3)c(=O)[nH]c2c1C | 110.9 |
| COCC1CN(C(=O)c2cccc(C)n2)Cc2ncnn2C1 (centres undefined) | -6.948 |
| CNC(=O)[C@H]1C[C@@H]2CN(Cc3csc(C)n3)C[C@@H]2N1S(C)(=O)=O.O=C(O)C(F)(F)F | 110 |
| CC(NC(=O)NCc1cccnc1N(C)C)c1cccs1 (centres undefined) | 91.27 |
| FC(F)(F)CCc1ccnc(NCc2csc(N3CCOCC3)n2)n1 | 9.156 |
| CCCN1CCCN(C(=O)Nc2ccc3c(c2)OCO3)CC1 | -18.65 |

| Compound | Percent Effect [%] |
| --- | --- |
| Cc1nn(C)c(N2CCOCC2)c1CNCc1ccc(N(C)C)nc1 | 80.75 |
| Cc1cc(C)n(CC2CN(CC(=O)NC(C3CC3)C3CC3)CCO2)n1 (centres undefined) | 97.21 |
| O=C(Cc1ccco1)N1CCC2(CCOCC2COCC2CC2)CC1 (centres undefined) | -44.1 |
| O=C(CC1CC1)N1CCC2(COCc3cnc(-c4ccccc4)nc32)C1 (centres undefined) | -2.156 |
| CCS(=O)(=O)N1CCCn2nnc(CNC(C)=O)c2C1 | 115.8439 |
| CN(Cc1cnccn1)CC1CCOc2ccccc2C1 (centres undefined) | 5.577 |
| CCO[C@@H]1CN(Cc2scnc2C)[C@@H]2CCCO[C@@H]21.O=C(O)C(F)(F)F.O=C(O)C(F)(F)F | -1.893 |
| Cc1nc(C(C)NC(=O)COc2ccc(F)cc2)n[nH]1 (centres undefined) | -12.19 |
| Cc1cc(NCCO)nc(N2CCN(C)CC2)c1C#N | 2.525 |
| CN(C)S(=O)(=O)N1CCCC(C)(c2ncc(C(N)=O)s2)C1 (centres undefined) | 191.5 |
| Cc1cc(NC(=O)Cn2ccccc2=O)n(C)n1 | -5.406 |
| Cn1ncc2c1NC(=O)CC2c1ccc(O)cc1 (centres undefined) | 38.62 |
| c1cc2n(n1)CC(CNCc1ccc(OC3CCCCC3)nc1)CN2 (centres undefined) | -3.239 |
| Cc1n[nH]c(C)c1CCc1ccc(S(C)(=O)=O)cc1 | 1.11 |
| CC(CCN(C)C)NC(=O)c1cccc(C(F)(F)F)c1F (centres undefined) | 5.139 |
| COCC1c2nnn(CC3CC3)c2CCN1C(=O)N1CCCC1 (centres undefined) | -0.306 |
| CCCC(=O)N(C)Cc1nc(N2CCCC2)ncc1-c1ccncc1.Cl | 137.6 |
| CC(C)c1cc(N[C@@H](CO)C(N)=O)n2nccc2n1 | 27.01 |
| Cc1cc(C(=O)N(C)Cc2ccn[nH]2)c(NC(=O)C(C)(C)C)s1 | -4.418 |
| COc1coc(CN2CCCC(CCc3c(F)cccc3F)C2)cc1=O (centres undefined) | 17.04 |
